Test results from the supplement of paper PMC10338343.
± gives the standard deviation.

These sequences were tested on MILI (PIWIL2) piRISC loaded with L1MC piRNA (26 nt) (assay: pre-steady-state target cleavage rate (min^-1); guide: L1MC piRNA 5'p-UAACUAAAUACUAUGCAAGCUGUAGG; higher = faster piRNA-guided slicing of the target). Settings: auxiliary factor: 500 nM mouse GTSF1.
Method in brief: (§1)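 Cleave-'n-Seq reactions paired 0.1 nM transcribed, DNA-blocked target RNA library with 1 nM active affinity-purified piRISC holding one synthetic guide, plus or minus 500 nM GTSF1 partner protein, in HEPES–potassium acetate buffer at 33 °C for 0–8 or 0–960 min. After sequencing of uncleaved targets and normalisation to depth and weakly complementary targets, the pre-steady-state cleavage rate was taken from a burst-and-steady-state fit. Three trials were pooled, and k3 was capped at 0.0001 min^-1.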

Sequence | pre-steady-state target cleavage rate
UCCUCCUACAGCUUGCAUACUAUUUACUUA | 0.0688 ± 0.016
UCCUGCUACACCUUGCAUAGUAUUUUCAAA | 0.0765 ± 0.028
UCCUGCUACAGCUUGCAUAGUUAAUAGUUA | 0.0263 ± 0.0097
UCCUGGAACACGAUGCAUAGUAUUUACAAA | 0.0623 ± 0.018
UCCUGCUACAGGUUGCAUAGAAUUUAGUUA | 0.0387 ± 0.0083
UCCUGGAUCAGCUUGCAUAGUAUAUAGUAA | 0.189 ± 0.019
UCCUGCUACAGCUUCCAUAGUAUUUAGUAA | 0.0172 ± 0.0082
UCCUCCUACAGCUUGCAUAGUAUUUAGUGUA | 0.158 ± 0.027
UCCUGGUACACCUUGCAUAGUAUUUAGAAA | 0.13 ± 0.043
UCCUCCUAGAGCUUGCAUAGUAUUUAGAAA | 0.069 ± 0.016
UCCUGCUACAGCUUGCAUAGUAUUUUCAAA | 0.137 ± 0.041
UCCUCCUAGAGCUUGCAUAGUAUUUUGUUA | 0.251 ± 0.029
UCCUGGAUGUCCUUGCAUAGUAUGUAGUUA | 0.107 ± 0.022
UCCUGCUAGAGCUUGCAUAGAAUUUAGUUA | 0.0404 ± 0.0063
UCCUGGAUGUGCUUCCAUAGUAUUUAGUUA | 0.0271 ± 0.0077
UCCUGGAUCAGCUUGCAAAGUAUUUACAAA | 0.0432 ± 0.012
UCCUGGUACAGCUUGCAUAGUAUUUACAUA | 0.0411 ± 0.014
UCCUCCUACAGCUAGCAUAGUAUUUACAAA | 0.0849 ± 0.018
UCCUGCUACAGCUUGCAUAGAAUUUAGUAA | 0.237 ± 0.062
UCCUCCUUCAGCUUGCAUAGUAUUUACUUA | 0.132 ± 0.023

Sequence | pre-steady-state target cleavage rate
UCCUGGUACAGCUUGCAAAGUAUUUUCAAA | 0.0283 ± 0.012
UCCUCCUACAGCUUGCUUAGUAUUUAGAUA | 0.15 ± 0.018
UCCUCCUAGAGCUUGCAUACUAUUUAGUUA | 0.101 ± 0.018
UCCUCGUACAGCUUGCAUAGUAUUUUCAAA | 0.0759 ± 0.02
UCCUCCUACAGCUUGCAUAGUUUUUACUUA | 0.036 ± 0.0086
UCCUGGAUCAGCUUGCAUAGUAUAAAGUAA | 0.11 ± 0.024
UCCUGGAUGUGCUUGCAUAAUAUUUAGUUA | 0.158 ± 0.018
UCCUGCUACAGCUUGCAUAGUAUUUAGAUUA | 0.135 ± 0.023
UCCUGCUACAGCUUGGAUACUAUUUAGUUA | 0.0884 ± 0.018
UCCUGGAUGAGCUAGCAUAGUAUUUAGAAA | 0.209 ± 0.049
UCCUCCAACAGCUUGCAUAGAAUUUAGUUA | 0.07 ± 0.014
UCCUGGUACAGCUUGCAUAGUUAUUAGUAA | 0.01 ± 0.0044
UCCUGGUACAGCUUGCAAAGUAUUUAGUAA | 0.0794 ± 0.014
UCCUCCAUGAGCUUGCAUAGUAUUUAGAAA | 0.0637 ± 0.016
UCCUGCUACAGCUUGCAUAGAUUUAGUUA | 0.00937 ± 0.0054
UCCUGGAUGAGCUUGCUUAGUAUUAAGUUA | 0.128 ± 0.021
UCCUGCUACAGCAUGCAUAGUAUUUAGAUA | 0.179 ± 0.033
UCCUGCUACAGCUUGCAUAGAAUUUAGAUA | 0.0657 ± 0.021
UCCUCCUACAGCUUGCAUAGAUUUUAGUAA | 0.0588 ± 0.015

What follows are sequences tested on EfPiwi piRISC loaded with L1MC piRNA (26 nt) (assay: pre-steady-state target cleavage rate (min^-1); auxiliary factor: 500 nM Ephydatia muelleri Gtsf1; guide: L1MC piRNA 5'p-UAACUAAAUACUAUGCAAGCUGUAGG; MIWI and MILI are mouse PIWI proteins and EfPiwi is from a freshwater sponge; tags in brackets are library labels; higher = faster piRNA-guided slicing of the target). Settings: not given.
Method in brief: as §1

Sequence | pre-steady-state target cleavage rate
UCCUCCUACAGCUUGCAUACUAUUUACUUA | 0.00621 ± 0.0047
UCCUGCUACACCUUGCAUAGUAUUUUCAAA | 0.00244 ± 0.0022
UCCUGCUACAGCUUGCAUAGUUAAUAGUUA | 0.00347 ± 0.0032
UCCUGGAACACGAUGCAUAGUAUUUACAAA | 0.00408 ± 0.0037
UCCUGCUACAGGUUGCAUAGAAUUUAGUUA | 0.00649 ± 0.0018
UCCUGGAUCAGCUUGCAUAGUAUAUAGUAA | 0.00291 ± 0.0023
UCCUGCUACAGCUUCCAUAGUAUUUAGUAA | 0.00255 ± 0.0016
UCCUCCUACAGCUUGCAUAGUAUUUAGUGUA | 0.00735 ± 0.0033
UCCUGGUACACCUUGCAUAGUAUUUAGAAA | 0.0037 ± 0.0035
UCCUCCUAGAGCUUGCAUAGUAUUUAGAAA | 0.00517 ± 0.0019
UCCUGCUACAGCUUGCAUAGUAUUUUCAAA | 0.00277 ± 0.0021
UCCUCCUAGAGCUUGCAUAGUAUUUUGUUA | 0.006 ± 0.0024
UCCUGGAUGUCCUUGCAUAGUAUGUAGUUA | 0.00374 ± 0.0037
UCCUGCUAGAGCUUGCAUAGAAUUUAGUUA | 0.0043 ± 0.0014
UCCUGGAUGUGCUUCCAUAGUAUUUAGUUA | 0.00277 ± 0.0019
UCCUGGAUCAGCUUGCAAAGUAUUUACAAA | 0.00563 ± 0.0037
UCCUGGUACAGCUUGCAUAGUAUUUACAUA | 0.0038 ± 0.0029
UCCUCCUACAGCUAGCAUAGUAUUUACAAA | 0.00397 ± 0.0031
UCCUGCUACAGCUUGCAUAGAAUUUAGUAA | 0.00358 ± 0.0016
UCCUCCUUCAGCUUGCAUAGUAUUUACUUA | 0.00514 ± 0.0032

Sequence | pre-steady-state target cleavage rate
UCCUGGUACAGCUUGCAAAGUAUUUUCAAA | 0.00424 ± 0.0036
UCCUGGAUGUCGAACGUUAGUAUUUUCAAA [g6:g13:cont:t1A] | < 0.0001
UCCUCCUACAGCUUGCUUAGUAUUUAGAUA | 0.00689 ± 0.0038
UCCUCCUAGAGCUUGCAUACUAUUUAGUUA | 0.00855 ± 0.0026
UCCUCGUACAGCUUGCAUAGUAUUUUCAAA | 0.0038 ± 0.0029
UCCUCCUACAGCUUGCAUAGUUUUUACUUA | 0.00304 ± 0.0026
UCCUGGAUCAGCUUGCAUAGUAUAAAGUAA | 0.00455 ± 0.0038
UCCUGGAUGUGCUUGCAUAAUAUUUAGUUA | 0.00327 ± 0.0027
UCCUGCUACAGCUUGCAUAGUAUUUAGAUUA | 0.00658 ± 0.0023
UCCUGCUACAGCUUGGAUACUAUUUAGUUA | 0.00633 ± 0.0024
UCCUGGAUGAGCUAGCAUAGUAUUUAGAAA | 0.00297 ± 0.0019
UCCUCCAACAGCUUGCAUAGAAUUUAGUUA | 0.00468 ± 0.0016
UCCUGGUACAGCUUGCAUAGUUAUUAGUAA | 0.00807 ± 0.0043
UCCUGGUACAGCUUGCAAAGUAUUUAGUAA | 0.00304 ± 0.0024
UCCUCCAUGAGCUUGCAUAGUAUUUAGAAA | 0.00475 ± 0.0019
UCCUGCUACAGCUUGCAUAGAUUUAGUUA | 0.00286 ± 0.0015
UCCUGGAUGAGCUUGCUUAGUAUUAAGUUA | 0.00314 ± 0.0031
UCCUGCUACAGCAUGCAUAGUAUUUAGAUA | 0.00378 ± 0.0015
UCCUGCUACAGCUUGCAUAGAAUUUAGAUA | 0.00319 ± 0.0012
UCCUCCUACAGCUUGCAUAGAUUUUAGUAA | 0.00392 ± 0.0025
